# Sampled rows, rich in hits. Any-hit rate of the full collection: about 11%.
# HP1b binding inh = blocks HP1-beta chromodomain binding to methylated histone tails; P83916; AlphaScreen HP1-beta / biotin-H3K9me3 peptide binding; Potency, µM (titrated, usually from 114 µM), inactives show top-dose activity change, negative = inhibition, hits mostly inhibitors; 390,000 tested, 0.56% active; note: potency is the fitted concentration of half-maximal effect; nearly all actives have a fitted effect of over 70% in size
#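 Compound inhibition of the preformed complex between 50 nM HP1-beta and 50 nM biotinylated H3K9me3 peptide was read by AlphaScreen. Buffer was PBS pH 7.4 with 0.01% Tween-20. Incubations ran 30 min at room temperature, with 10 ug/mL donor/acceptor beads.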
# L3MBTL1 block = L3MBTL1 (human) inhibition; Q9Y468; AlphaScreen L3MBTL1–H3K9me1 peptide binding; Potency, µM (doses to about 57.1 µM), inactives show at the highest dose activity, negative = inhibition, most hits filed as inhibitors; 230,000 tested, 0.66% active; AID 485360; note: potency is the fitted concentration of half-maximal effect; % is set by controls: 0 for no effect and ±100 for the full control effect; nearly all actives have a fitted effect of over 60% in size
#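 AlphaScreen proximity signal between nickel-chelate acceptor and streptavidin donor beads (final 10 ug/mL) reports binding of 50 nM L3MBTL1 to 75 nM biotin-H3 K9me1 peptide; complex incubated with compounds 30 min at room temperature; cefsulodin titration as control.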
# G9a block = blocks human histone lysine methyltransferase G9a; Potency, µM (highest dose often 102 µM), without a hit: at the top dose activity, negative = inhibition, usual class: inhibitors; G9a H3K9 monomethylation, AlphaScreen, 2 h; AID 504332; 350,000 tested, 8.8% active; note: potency is the fitted concentration of half-maximal effect; % is set by controls: 0 for no effect and ±100 for the full control effect; nearly all actives have a fitted effect of over 75% in size
#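 Quantitative HTS format: methyltransferase activity on a biotin-tagged H3K9 peptide is measured by AlphaScreen, using a rabbit anti-monomethyl-H3K9 antibody with streptavidin donor and anti-IgG acceptor beads. Final levels are 20 nM enzyme, 500 nM peptide, 20 uM SAM; 2 h RT.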
# PI5P4Ka inh = inhibitors of human PI5P4K alpha; P48426; PI5P4Kalpha enzyme, ADP-Glo luminescence, 60 min; active compounds read low; max response, %; 330,000 tested, 1.2% active; AID 652105; active = max response of -50% or lower; inconclusive = between -30% and -50%; inactive = -30% or higher; note: value at the top dose of about 77 µM; % is set by controls: 0 for no effect and ±100 for the full control effect
#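 ADP-Glo luminescence end-point after a 60 min room-temperature kinase reaction. PI5P4Kalpha and substrate in HEPES pH 7.4 buffer with EGTA, 0.1% CHAPS and 5% DMSO; ATP at 5 microM final.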
# BAZ2B block = blocks human BAZ2B. AlphaScreen BAZ2B-H3K14Ac peptide displacement. Potency, µM (top dose mostly 114 µM), inactives show at the highest dose activity change, negative = inhibition, most hits filed as inhibitors. 360,000 tested, 4.4% active; note: potency is the fitted concentration of half-maximal effect; % is set by controls: 0 for no effect and ±100 for the full control effect; nearly all actives have a fitted effect of over 60% in size
#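 Multi-concentration screen (max 110 uM) measuring displacement of acetylated histone H3 peptide from BAZ2B by AlphaScreen, using 50 nM protein, 50 nM peptide and 10 ug/mL streptavidin donor plus Ni-chelate acceptor beads.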
# JMJD2A Tudor inh = inhibitors of human JMJD2A Tudor domain. AlphaScreen JMJD2A-Tudor / H3K4me3 peptide binding. 390,000 tested, 4.4% active. Potency, µM (highest dose often 114 µM), for inactives: at the top dose activity change, negative = inhibition, most hits filed as inhibitors; note: potency is the fitted concentration of half-maximal effect; % is set by controls: 0 for no effect and ±100 for the full control effect; nearly all actives have a fitted effect of over 50% in size
# The depositor's hits bear a star; ? = inconclusive; . = not tested or not shown; ! = repeats disagree; [ ] = remark or other dose. Unless noted, calls come from the whole dose curve; as a rule, active = well fitted inhibition curve with a large enough effect; inconclusive = small, poorly fitted or top-dose-only effect; inactive = no such curve, though single readings can be large or run the other way.
SMILES,HP1b binding inh,L3MBTL1 block,G9a block,PI5P4Ka inh,BAZ2B block,JMJD2A Tudor inh
Cc1cc(N2CCN(c3ccccc3)CC2)nc(-n2nc(C)cc2C)n1,16%,-19%,11%[2.33 µM],.,?,45µM*
CC1=NOC2(C1)N(C)c1ccccc1C2(C)C (stereo unspecified),19%,32%,-10%[59 µM],.,18%,-17%
C/C=C/CSc1nc2c(c(=O)[nH]c(=O)n2C)n1Cc1ccc(C)cc1,-10%,-3%,4.5µM*,-14,4%,-23%
C#CCOCCOCCOCCNc1nc(N2CCN(C(=O)[C@H]([C@@H](C)CC)n3cc(CCCN=C(N)N)nn3)CC2)nc(N2CCN(C(=O)[C@H](C)n3cc(CCCN=C(N)N)nn3)CC2)n1,19%,-3%,40µM*,0,?,-31%
COc1cc(CNCc2ccccn2)ccc1OCc1ccccc1Cl,-2%,-22%,?,21,?,45µM*
Cc1cc(C(=O)NCCc2ccc(Cl)cc2)c2c(C)nn(-c3cccc(F)c3)c2n1,38%,.,1%[59 µM],.,7%[57.1 µM],-10%
Cc1[nH]c2ccccc2c1NC(=O)CN1CCN(c2cccc(C(F)(F)F)c2)CC1,-26%,.,?,-1,50µM*,?
CCS(=O)(=O)N1CC(=O)N(c2cc(C)ccc2C)C(C)(C(=O)NC2CCCCC2)C1 (stereo unspecified),29%,.,-4%[59 µM],.,4%,0%
CCCOC(=O)c1c(NC(=O)CCC(=O)O)sc2c1CCCCC2,3%,.,50µM*,0,-27%,-4%
Cc1cc2nnc(SC3CCOC3=O)n2c2ccccc12 (stereo unspecified),15%,0%,10µM*,.,6%,10µM*
CN1CCN(c2ccc(NC(=S)NC(=O)/C=C/c3ccco3)cc2)CC1,-21%,.,45µM*,-12,?,?
COc1ccc2[nH]c(C)c(CCNC(=S)Nc3cccc(C)c3)c2c1,-3%,?,45µM*,7,35µM*,?
COc1ccccc1NC(=O)CN1CCCCC1,5%,.,-5%[12.7 µM],0,10%,-9%
Cc1cc(=O)[nH]c(NCc2ccc(Cl)cc2)n1,25%,-8%,13%,0,-25%,-14%
[S-]c1nnc(-c2ccc(Br)cc2)n1-c1ccccc1.[Zn+2],21%,5%[2.29 µM],-5%[0.501 µM],-5,79µM*,50µM*
O=C(Nc1cccc(Cl)c1N1CCCC1)c1cccc(-c2cc3ccccc3oc2=O)c1,44%,10%,35µM*,.,10%,0%
COc1cc(NC(=O)CN2c3ccccc3S(=O)(=O)c3ccccc32)cc(OC)c1,1%,.,7%[59 µM],.,-23%,-31%
COc1ccc2[nH]c(C(=O)NCc3ccccc3)cc2c1,8%,2%,.,1,-1%,-11%
Cc1cc(NS(=O)(=O)c2ccc3c(c2)CCC(=O)N3)ccc1F,.,.,.,.,.,-13%
Cc1ccc(NC(=O)CN2CCCN(S(=O)(=O)c3ccc(Br)s3)CC2)cc1,36%,.,50µM*,22,-3%,-21%
COc1ccccc1CNC(=O)Cc1ccc(Br)cc1,36%,-14%,8%[59 µM],3,-8%,-3%
Cc1c(CNCCC2=CCCCC2)c(C(=O)O)c(C)n1Cc1ccccc1,12%,.,50µM*,-10,-37%,-21%
Cc1ccc(NC(=O)CN(C)C2CCCCC2)cc1Br,?,25%,25%[0.501 µM],0,50µM*,18µM*
COc1cc2ccccc2cc1C(=O)N(CCN(C)C)c1nc2c(OC)ccc(OC)c2s1,?,.,45µM*,-9,?,40µM*
O=C(c1ccc(Oc2ccc([N+](=O)[O-])cc2)cc1)N1CCCCCC1,26%,.,5%,0,-33%,-17%
SMILES,HP1b binding inh,L3MBTL1 block,G9a block,PI5P4Ka inh,BAZ2B block,JMJD2A Tudor inh
O=C1CN(S(=O)(=O)c2ccc(Br)cc2)c2ccccc2N1,26%,-1%,-4%,4,3%,-10%
Cc1cc(C(=O)Nc2cccc(F)c2)c2c(C)nn(-c3cccc(Cl)c3C)c2n1,31%,.,7%[59 µM],.,-7%[57.1 µM],3%
CN(C)c1ccc(C(CNS(=O)(=O)c2ccc(F)c(F)c2)c2c[nH]c3ccccc23)cc1 (stereo unspecified),32µM*,?,40µM*,7,22µM*,22µM*
COc1cc(OC)c(-c2nn3c(-c4n[nH]c5c4CCC5)nnc3s2)cc1OC,13%[57 µM],.,.,.,.,-22%[57.1 µM]
COc1ccccc1-c1ccc(/C=C2/C=C(C)OC2=O)o1,-13%,-16%,16µM*,-22,?,?
O=C(Nc1ccc(Cl)cc1Cl)c1n[nH]c(Cn2cncn2)n1,28%,-7%,18%[12.7 µM],2,56µM*,?
COc1ccc(Nc2ncc(C(=O)Nc3ccc(F)cc3F)c3ccccc23)cc1,46%,.,-24%[59 µM],.,-2%,-8%
COc1ccccc1CNC(=O)CCn1cnc2ccccc2c1=O,?,.,16µM*,.,50µM*,56µM*
Cc1cc(C)c2oc(-c3cc(NC(=O)Cc4ccccc4)ccc3Cl)nc2c1,32%,.,11%[59 µM],.,7%,-8%
Nc1ccccc1C(=O)C[C@@H](N)C(=O)O,.,.,30%[59 µM],.,.,.
CCOc1ccc(N2CCCn3c2nc2c3c(=O)n(CCc3ccccc3)c(=O)n2C)cc1,.,3%,3.2µM*,.,-17%,.
